We go through 108 compounds from PubChem BioAssay AID485313 (National Center for Advancing Translational Sciences (NCATS), 2010).

About 7,600 (2.4%) of roughly 320,000 compounds were called active. Inconclusive results (about 3%) are left out. Calls follow the shape of the dose curve; as a rule, active = well fitted activation curve with a large enough effect; inconclusive = small, poorly fitted or top-dose-only effect; inactive = no such curve, though single readings can be large or run the other way. The list comes from a sample in which actives are over-represented; it also holds similar structures and randomly drawn compounds. Where a call stands in place of a potency, no number is given.
Potency is read from the fitted curve at half-maximal effect.

The assay in a line: qHTS Assay for NPC1 Promoter Activators. Also: nearly all actives have a fitted effect of over 60% in size.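 As to activation: reporter is driven by a mutant NPC1 promoter.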 To be noted: Huh7 NPC1 promoter luciferase reporter, 24 h; series mostly up to 9.22 µM. Put shortly:
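Cells: Huh7 expressing luciferase under the NPC1 promoter, 1500/well. Seeded 2 h, compound added, incubated 24 h at 37 °C. Luciferase reagent, 10 min ambient, then luminescence.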
For orientation: qHTS replaces the single test concentration by a dilution series.
Regarding `COc1ccc(/C(C)=N/NC(=O)c2ccc3nc[nH]c3c2)cc1`, the Potency entry is “inactive”.
Regarding `COc1ccc(Br)cc1C(=O)NC(=S)Nc1cc(-c2nc3ccccc3[nH]2)ccc1C`, the Potency result is “inactive”.
In the case of `COc1ccc(OC)c(-c2csc(-c3cccs3)n2)c1` it was “inactive”; in that of `O=C(c1cnn2ccccc12)N1CCc2ccccc21`, 3160 nM (active); in that of `CCOc1ccc2oc(C(=O)N(CC)CC(=O)Nc3ccc(NC(C)=O)cc3)c(C)c2c1`, “inactive”.
The entry for `CCC(C)N(C(=O)CSc1nnnn1-c1ccccc1OC)C1CCS(=O)(=O)C1` (stereo not drawn) is “inactive”; for `Nc1ccc(-c2nnc(-c3ccc(-c4ccccc4)cc3)o2)cc1` it is 4470 nM (active).
The entry for `C(=N\n1cnnc1)/c1cccnc1` is “inactive”; for `COCc1c(C(=O)OCC(=O)Nc2ccc(OC(F)F)cc2)oc2ccccc12` it is “inactive”.
Consider `Cc1cccc(-c2noc(CCC(=O)NC3CCCC3)n2)c1`, for which the Potency entry was “inactive”.
The entry for `Cc1ccc(Oc2cnn(-c3ccccc3)c(=O)c2Br)cc1` is “inactive”.
`S=C(c1ccccc1)N1CCCC1`: the Potency entry is “inactive”.
Regarding `O=C(O)c1[nH]c2ccccc2c1C(c1cccc(O)c1)c1c(C(=O)O)[nH]c2ccccc12`, the Potency entry is “inactive”.
The entry for `CC1(C)C(c2cccs2)=[N+]([O-])C2(CCCCC2=O)N1O` (stereo not drawn) is “inactive”; for `O=C(CSc1nnc2ccccn12)c1ccccc1` it is 3550 nM (active); for `COc1cccc(N2CCN(CC(=O)Nc3ccnn3C3CCCC3)CC2)c1` it is “inactive”.
With `CCn1c(NC(=O)c2nn(C)cc2Br)nc2ccccc21`, the Potency result is “inactive”.
For `O=C(O[C@H]1[C@H](Cc2ccccc2)NS(=O)(=O)[C@H]2C[C@@H]3C=C[C@]12O3)c1ccc([N+](=O)[O-])cc1`, the Potency entry was “inactive”.
The entry for `CCN(CC)C(=O)N(CC)Cc1ccccc1` is “inactive”; for `COc1ccccc1NC(=O)COC(=O)COc1ccccc1F` it is “inactive”; for `Cc1ccc(-c2cn3cc([N+](=O)[O-])ccc3n2)cc1` it is 501 nM (active).
The entry for `Cc1ccc(NC(=O)O/N=C/c2cccc([N+](=O)[O-])c2)cc1` is “inactive”.
For `COc1ccc(Cc2nc3ccc(C(=O)NCC4CCOCC4)cc3o2)cc1OC`, the Potency entry is “inactive”.
As for `CS(=O)(=O)Nc1ccccc1C(=O)OCC(=O)NC1CC1`, the Potency entry is “inactive”.
The entry for `CN(C(=O)CN1C(=O)/C(=C/c2ccc(Cl)cc2)SC1=S)C1CCS(=O)(=O)C1` (stereo not drawn) is “inactive”.
In the case of `O=S(=O)(Nc1ccc(Cl)cn1)c1cnc(Cl)c(Br)c1` it was “inactive”; in that of `CN(C)CCn1c(=S)[nH]c2ccc(Cl)cc2c1=O`, “inactive”; in that of `Cc1cccc(-c2nc3ccc(C(=O)NCCN4CCN(C)CC4)cc3nc2-c2cccc(C)c2)c1`, “inactive”.
The figure for `Fc1ccc2nc(N3CCCCC3)sc2c1` is 3550 nM (active); for `CCCc1ccc(C(=O)COC(=O)CN2C(=O)NC3(CCCCC3C)C2=O)cc1` (stereo not drawn) it is “inactive”.
Consider `O=C(CSCc1ccc(Cl)cc1)N1CCCCC1`, for which the Potency was 6310 nM (active).
In the case of `Cc1cccc(NC(=O)c2cccnc2Cl)n1` it was “inactive”; in that of `CCc1ccccc1NC(=O)CSc1nnc(-c2ccncc2)o1`, “inactive”.
For `CC(C)CN(Cc1c(O)ccc2c(=O)c(-c3ccccc3)coc12)CC(C)C`, the Potency entry was “inactive”.
With `CC(=O)c1ccc(S(=O)(=O)N2CCC(Oc3ccc(-n4cnnn4)cc3)CC2)cc1`, the Potency result was “inactive”.
In the case of `CCOC(=O)c1cc(-c2ccccc2C)n(Cc2cc(C)no2)n1` it was “inactive”.
In the case of `COc1ccc(S(=O)(=O)N2CCN(C(C)C(=O)Nc3ccc(C(C)C)cc3)CC2)cc1` (stereo not drawn) it was “inactive”.
On to `O=C(c1ccccc1)N1CCN(C(=O)N2CCCCC2)CC1`, for which the Potency entry was “inactive”.
The entry for `NS(=O)(=O)c1ccc2nc(NC(=O)CS(=O)(=O)c3ccc(F)cc3)sc2c1` is “inactive”.
In the case of `O=C(Nc1nnc(C2CC2)s1)c1ccccn1` it was 1120 nM (active); in that of `c1ccc(-n2nc3ccccc3n2)cc1`, “inactive”; in that of `COc1cc(OC)c(N2CC(C(=O)Nc3cc(Cl)ccc3N3CCOCC3)CC2=O)cc1Cl` (stereo not drawn), “inactive”.
The figure for `CCC(=O)Nc1ccc2nn(-c3ccc(F)cc3)nc2c1` is 355 nM (active); for `COc1cc2c(cc1OC)/C(=C/C(=O)c1ccc(NC(C)=O)cc1)NCC2` it is “inactive”.
As to `COc1cc(C(=O)OCc2ccc([N+](=O)[O-])cc2)cc(OC)c1OC`, the Potency result is “inactive”.
In the case of `C=CCNC(=O)c1ccc(C)c(Br)c1`, the Potency result was “inactive”.
In the case of `CSc1ccccc1C(=O)OCC(=O)N1CCN(C(C)=O)CC1` it was “inactive”.
With `Cc1ccc(C(=O)NNC(=O)c2cc3cc4ccccc4nc3s2)cc1`, the Potency result was “inactive”.
In the case of `CN(CC(=O)NCCc1ccc(F)cc1)CC(=O)Nc1ccc(F)c(F)c1F` it was “inactive”; in that of `Cc1ccnc(NC(=O)c2ccco2)n1`, “inactive”.
The entry for `COc1ccc2oc(=O)c(C(=O)N3CCCc4ccccc43)cc2c1` is “inactive”; for `c1ccc2[nH]c(-c3nc4ccccc4[nH]3)nc2c1` it is 1260 nM (active); for `Cc1ccc(C)c(OCC(=O)NNC(=O)C2CCC2)c1` it is “inactive”.
Consider `COc1ccc(OCCNC(=O)c2cc(C3CC3)nc3c2cnn3C(C)C)cc1`, for which the Potency entry is “inactive”.
In the case of `COc1ccc(C(=O)Cc2cnn(-c3ccccc3)c2)c(O)c1` it was 2510 nM (active); in that of `CC(C)(CNC(=O)CNC(=O)C1CCCCC1)N1CCOCC1`, “inactive”.
In the case of `C(=N\Nc1ccc2ccccc2n1)/c1ccc2c(c1)OCO2`, the Potency is 316 nM (active).
On to `CC1CCN(C(=O)COC(=O)c2cc(=O)[nH]c3ccccc23)CC1`, for which the Potency is 3550 nM (active).
The figure for `Cn1c(-c2ccc(F)cc2)cc2onc(-c3ccccc3Cl)c2c1=O` is 1580 nM (active); for `CCNc1nc(NCC)nc(N/N=C/c2ccc(O)c(OC)c2)n1` it is “inactive”.
As to `CCOC(=O)N1CCC(NC(=O)CCc2ccccc2)CC1`, the Potency result was “inactive”.
The entry for `C=CCN(CC=C)S(=O)(=O)c1ccc(C(=O)Nc2sc3c(c2C(N)=O)CCCCC3)cc1` is “inactive”.
Turning to `O=C(/C=C(O)/C=C/c1ccc(O)cc1)/C=C/c1ccc(O)cc1`, the Potency result was “inactive”.
In the case of `COc1ccccc1C(CNC(=O)c1ccc(C)c(S(=O)(=O)N2CCCCC2)c1)N(C)C` (stereo not drawn) it was “inactive”; in that of `CN(C(=O)COC(=O)Cn1cnc2c1c(=O)n(C)c(=O)n2C)C1(C#N)CCCCC1`, “inactive”; in that of `Nc1ccc(-c2nnc(-c3ccccc3)o2)cc1`, 3160 nM (active).
The figure for `Cc1ccc(OC(=O)c2c(C)nn(-c3ccccc3)c2C)cc1` is 2820 nM (active); for `COc1ccc(-c2[nH]nc(-c3ccccc3)c2-c2nc3ccccc3[nH]2)cc1` it is “inactive”.
The entry for `COC(=O)[C@@H]1CCCN1C(=O)c1cc(COc2cccc3cccnc23)on1` is “inactive”.
On to `C[C@H](NC(=O)C1CC(=O)N(c2ccc3c(c2)OCCO3)C1)C(=O)N1CCC(C(=O)O)CC1` (stereo partly drawn), for which the Potency entry is “inactive”.
As to `CCN(CC)S(=O)(=O)c1ccc(OC)c(NC(=O)CCc2c(C)noc2C)c1`, the Potency result is “inactive”.
In the case of `Cc1nnc(SCc2nc3ccccc3nc2C)s1` it was “inactive”; in that of `CCN(CC)c1ccc(NC(=O)CN2C(=O)NC3(CCc4ccccc43)C2=O)cc1` (stereo not drawn), “inactive”.
For `O=C(CCNC(=O)c1ccc(Br)cc1)NCCCc1ccccc1`, the Potency entry is “inactive”.
The entry for `CC(C)c1ccc(S(=O)(=O)N2CCN(C(C)C(=O)NC3CCCC3)CC2)cc1` (stereo not drawn) is “inactive”; for `C/C(=N\NC(=O)c1cccnc1)c1ccc(-c2ccccc2)cc1` it is “inactive”.
In the case of `O=C(C(=O)N1CCc2ccccc2C1)N1CCc2ccccc2C1` it was “inactive”; in that of `COc1ccccc1C(=O)NCC(=O)OCC(=O)Nc1nnc(-c2ccccc2)o1`, “inactive”.
The entry for `O=C(NCC1CCCO1)c1ccc(S(=O)(=O)Nc2ccc(F)cc2)cc1` (stereo not drawn) is “inactive”; for `O=[N+]([O-])c1ccc(NC(=S)N2CCN(c3ccccn3)CC2)cc1` it is “inactive”.
In the case of `C/C(=N\NC(=O)OC(C)(C)C)c1ccc[nH]1`, the Potency is 2820 nM (active).
Regarding `COc1ccc(C(CC(=O)c2ccccc2)S(=O)(=O)c2ccccc2)cc1` (stereo not drawn), the Potency is 3550 nM (active).
For the compound `NC(=O)c1c(NC(=O)c2ccccc2)sc2c1CCCC2`, the Potency is 3980 nM (active).
Regarding `CCOC(=O)c1sc(NC(=O)c2sc(C)nc2C)nc1C`, the Potency entry is “inactive”.
As to `CC(C)COC(=O)c1ccc(NC(=O)C2C3C=CC(C3)C2C(=O)O)cc1` (stereo not drawn), the Potency is 2240 nM (active).
As to `COc1ccc(N2CCN(C(=O)c3ccc4c(Cl)c5c(nc4c3)CCCC5)CC2)cc1`, the Potency result is “inactive”.
Consider `CN(Cc1ccccc1)C(=O)c1ccc(COc2ccccc2)cc1`, for which the Potency entry is “inactive”.
The entry for `COc1ccc(-c2noc(CSc3ccc(C)cc3)n2)cc1` is “inactive”; for `COc1ccc(-c2cc(C(=O)NCCCN3CCCC3=O)c3ccccc3n2)cc1OC` it is “inactive”.
In the case of `C=CCNC(=O)c1ccc2c3n(nc2c1)-c1ccc(C)cc1CO3` it was 501 nM (active).
`O=C(COC(=O)CNC(=O)C1CCCCC1)Nc1cccc(F)c1`: the Potency entry was “inactive”.
On to `COc1ccccc1C(=O)NCCC(=O)N(C)Cc1cccnc1`, for which the Potency result was “inactive”.
For `COc1cc(OC)cc(C(=O)OCC(=O)Nc2ccc(F)cc2F)c1`, the Potency entry is “inactive”.
Regarding `Cc1ccc(NC(=O)c2cccc(S(=O)(=O)N3CCCc4ccccc43)c2)nc1`, the Potency result was “inactive”.
`O=C(O)CSc1ccc(S(=O)(=O)N2CCCC2)cn1`: the Potency entry was “inactive”.
Turning to `O=C(N/N=C/c1cccc([N+](=O)[O-])c1)C1CC(=O)N(c2ccc(Br)cc2)C1` (stereo not drawn), the Potency entry was “inactive”.
In the case of `O=C(/C=C/c1cnc2ccccc2n1)NC1CCCCCC1`, the Potency was 3550 nM (active).
For `O=C(O)c1cc(S(=O)(=O)Nc2ccc3cn[nH]c3c2)ccc1Br`, the Potency result was “inactive”.
In the case of `CCOc1cc(CN2CCN(C(=O)CC(C)C)CC2)ccc1OC` it was “inactive”; in that of `O=C(Nc1cc(C(F)(F)F)ccc1Cl)c1cc2nc3c(c(C(F)(F)F)n2n1)CCCC3`, 3160 nM (active); in that of `O=c1c(Cl)c(NC2CC2)cnn1-c1ccccc1`, “inactive”.
The entry for `O=C(NCCCNC(=O)c1ccccc1Cl)c1cnccn1` is “inactive”.
With `NC(=O)Cc1ccc2c(c1)[nH]c1ccccc12`, the Potency result was “inactive”.
`O=C(NC(=S)NC1CCCCC1)c1ccc(Cl)cc1`: the Potency result is “inactive”.
The entry for `COc1ccc2oc(=O)c(C(=O)N3CCCC3)cc2c1` is “inactive”; for `N#CCC(=O)Nc1ccc(C(=O)OCC(=O)Nc2sc3c(c2C#N)CCCC3)cc1` it is “inactive”; for `Cc1ccc(-c2noc(CN3CCN(Cc4ccccc4)CC3)n2)cc1` it is “inactive”.
Consider `N#Cc1ccccc1S(=O)(=O)N1CCN(C(=O)c2cc(-c3ccccc3)nn2-c2ccccc2)CC1`, for which the Potency entry was “inactive”.
